Reference: PubChem BioAssay AID651813 (National Center for Advancing Translational Sciences (NCATS), 2012)
About 1,100 (52%) of roughly 2,100 compounds were called active. Roughly 27% stayed inconclusive and do not appear here. The set was probably picked from earlier hits. Some of the results follow. Values without a mark were called inactive. The call rests on the fitted dose curve; in most records, active means well fitted inhibition curve with a large enough effect; inconclusive means small, poorly fitted or top-dose-only effect; inactive means no such curve, though single readings can be large or run the other way.

What follows are molecules tested against DNA dC->dU-editing enzyme APOBEC-3G (Homo sapiens) (UniProt Q9HC16) (assay: qHTS for inhibitors of Vif-A3G interactions: Cherry picks counterscreen). Settings: HeLa A3G-eYFP + Vif (tagged APOBEC3G with the HIV-1 protein that degrades it), eYFP fluorescence, 24 h.
Sequence of DNA dC->dU-editing enzyme APOBEC-3G (Homo sapiens) (Q9HC16 whole entry, looked up): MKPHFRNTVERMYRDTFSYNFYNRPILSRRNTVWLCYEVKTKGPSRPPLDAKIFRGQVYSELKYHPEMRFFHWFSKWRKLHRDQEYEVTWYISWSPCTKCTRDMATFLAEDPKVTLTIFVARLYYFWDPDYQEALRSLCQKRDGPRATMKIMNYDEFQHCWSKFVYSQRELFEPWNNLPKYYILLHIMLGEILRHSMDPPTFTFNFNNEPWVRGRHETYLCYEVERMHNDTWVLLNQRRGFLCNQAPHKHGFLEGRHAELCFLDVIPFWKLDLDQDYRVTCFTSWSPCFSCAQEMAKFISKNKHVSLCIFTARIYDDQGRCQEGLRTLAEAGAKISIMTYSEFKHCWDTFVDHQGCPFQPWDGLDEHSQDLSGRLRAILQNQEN
How it was run: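 Readout is eYFP fluorescence (488 nm excitation, 500-530 nm emission) measured on Acumen Explorer after 24 h compound exposure, several concentrations, at 37 deg C. Cells: HeLa stably co-expressing Vif and C-terminally eYFP-tagged A3G; MG132 positive control.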
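Further: hits raise yellow fluorescence by blocking Vif-driven A3G-eYFP degradation; nearly all actives have a fitted effect of over 70% in size.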
Potency means the concentration at half of the fitted maximal effect.
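Wherever max response is given: max response given as percent of control signal.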

SMILES	Potency	max response [%]
CCc1ccc2nc(SCC(=O)N3CC(=O)Nc4ccccc43)c(C#N)cc2c1	12.5 µM (active)	
CS(=O)(=O)Nc1ccc(C2=NN(S(=O)(=O)c3ccccc3)C(c3cccs3)C2)cc1 (centres undefined)	20.6 µM (active)	
CSc1nc2ccccc2cc1/C=C(\C#N)c1cccc(C)c1	12.5 µM (active)	
CC(=O)Nc1sc(/C(C#N)=C\c2cccc(Cl)c2)nc1-c1ccc(C)cc1	4.61 µM (active)	
COc1cccc2nccc(/C=C/c3ccc(N(C)C)cc3)c12	18.4 µM (active)	
CCOc1ccccc1C(=O)Nc1ccsc1C(=O)OC	2.5 µM (active)	
Cc1cc(NC(=O)Nc2nnc(N(C)Cc3ccccc3)s2)ccc1Br		20.9
Nc1c(C(=O)N/N=C/c2ccccc2Cl)oc2nc(-c3ccccc3)cc(-c3ccco3)c12	2.91 µM (active)	
CN(C)c1ccc(C=C2SC(=S)NC2=O)cc1	9.94 µM (active)	
COc1cc(CCC(=O)Nc2nnc(C)s2)cc(OC)c1OC	8.86 µM (active)	
COc1cc(OC)c(OC)cc1/C=C1\CC(C)C/C(=C\c2cc(OC)c(OC)cc2OC)C1=O (centres undefined)	20.6 µM (active)	
O=C(/C=C/c1ccc(Cl)cc1)c1ccc([N+](=O)[O-])o1	12.5 µM (active)	
Fc1cccc(Cc2c(-c3ccco3)nc3ccc(Br)cn23)c1	14 µM (active)	
CCCCN(C(=O)c1ccc([N+](=O)[O-])s1)c1c(N)n(CCCC)c(=O)[nH]c1=O		-2.12
Cc1ccc(NC(=O)CSc2n[nH]c(-c3ccccn3)n2)cc1		-4.16
CC(=O)c1cc(NC(=O)c2ccc(Cl)cc2)c(=O)oc1/C=C/N(C)C	7.04 µM (active)	
COc1cc(C=C2C(=O)c3ccccc3C2=O)cc(OC)c1OC		-6.19
O=C(Cn1cnc2c(cnn2-c2ccc(F)cc2)c1=O)NCc1ccco1	17.7 µM (active)	
N#Cc1ccc(-c2ccco2)nc1SCc1ccccc1		-26
Cc1ccc(-c2cc(NC=O)c3ncc(-c4cccc(C(=O)N(C)C)c4)n3c2)cc1	8.86 µM (active)	
CCOc1ccc(S(=O)(=O)Nc2cc3c(C(=O)OC)c(COC)oc3c3ccccc23)cc1	0.461 µM (active)	
COc1ccc2nc3ccccc3nc2c1NC(=O)c1ccc(Cl)cc1	18.4 µM (active)	
CC(=O)c1sc2nc(-c3cccs3)cc(C(F)(F)F)c2c1N	13 µM (active)	

SMILES	Potency	max response [%]
Cc1csc(NC(=O)CCC(=O)N(CC(=O)NC2CCCC2)Cc2ccccc2)n1		-14.8
NN=C1c2ccccc2C(=O)C1C(=O)C(c1ccccc1)c1ccccc1 (centres undefined)	15.8 µM (active)	
COc1ccc(COc2cc(-c3cccc(OC)c3)nc3ccc(NC(=O)c4ccc(OC)cc4)cc23)cc1	3.53 µM (active)	
N#CCSc1ccccc1NC(=O)COc1ccc(-c2nnco2)cc1	12.5 µM (active)	
S=c1[nH]cnc2sc(-c3ccccc3)cc12		1.89
COc1ccc(-c2n[nH]c(C)c2-c2ccc(OC)c(OC)c2)c(O)c1	17.7 µM (active)	
C=CCN1C(=O)/C(=C2/Sc3ccc(OC)cc3N2CC)SC1=S	11.6 µM (active)	
N#C/C(=C\c1ccc(-c2ccc(C(=O)O)cc2)o1)c1nc2ccccc2[nH]1	4.61 µM (active)	
CCCCOc1nc2ccccc2nc1NS(=O)(=O)c1ccc(F)cc1		-6.51
Cc1ccc2[nH]c(C)c(/C=C/c3cc[n+](C)cc3)c2c1	0.627 µM (active)	
CC(OC(=O)/C(C#N)=C/c1ccc(N(C)C)cc1)C(=O)N(C)Cc1ccccc1 (centres undefined)	23.1 µM (active)	
CCC1=Nc2cc(C(=O)NCc3cccnc3)ccc2Sc2ccc(C)cc21	12.5 µM (active)	
CN(C)c1ccc(/C=C/c2cnnc3ccccc23)cc1	20.6 µM (active)	
Cc1ccc(-c2nc3sc(C#N)c(N)n3c(=O)c2C#N)cc1	25.9 µM (active)	
Cc1ccc(C)c(C2NC(=O)c3ccccc3N2)c1 (centres undefined)	7.9 µM (active)	
O=C(CSc1n[nH]c(-c2ccccn2)n1)Nc1ccc(Cl)cc1		17.5
COC(=O)CCC(=O)NC(=S)Nc1sc(C)c(C)c1C(N)=O	0.886 µM (active)	
O=C(/C=C/c1ccco1)N1CCc2ccccc21		-19.9
CCCOc1ccc(C(=O)Nc2cccc(NC(=O)c3ccc(Cl)cc3Cl)c2)cc1	16.4 µM (active)	
CCOC(=O)c1[nH]c(C)c(C(=O)Nc2ccccc2C)c1C	6.27 µM (active)	
O=C(CCc1ccccc1)Nc1ccc(Cl)cn1	7.9 µM (active)	
O=C1/C(=C/c2ccc(N3CCCC3)cc2)NC(=S)N1C1CC1	7.31 µM (active)	
CCSc1nnc(-c2sc3nnc(-c4ccccc4)c(-c4ccccc4)c3c2N)o1	4.61 µM (active)	

SMILES	Potency	max response [%]
Cc1ccc(-c2nc3ncccc3o2)cc1NC(=O)c1ccc([N+](=O)[O-])o1		3.91
O=C(CN1c2cccc3cccc(c23)S1(=O)=O)Nc1ccc(S(=O)(=O)N2CCOCC2)cc1		-29.7
CNC(=S)N/N=C/c1ccc(N2CCOCC2)s1		10.6
CCCn1c(CN2CCN(C(=O)OCC)CC2)nc2cc(NC(=O)C(C)C)ccc21	11.2 µM (active)	
CCOC1=C2CN(S(=O)(=O)c3ccc(C)cc3)[C@H](c3cccc4ccccc34)C[C@H]2C(C#N)(C#N)C(C#N)(C#N)C1		-20.1
CC(/C=C/c1ccc(N(C)C)cc1)=N\N=C(/N)SC1CC(=O)N(c2ccc(C(=O)O)cc2)C1=O (centres undefined)		-29.3
COc1cc(/C=C2\C(=N)N3N=CSC3=NC2=O)cc(Br)c1OC(=O)c1ccco1		43.8
CCCCn1c(NC(=O)c2ccco2)c(S(=O)(=O)c2ccc(C)cc2)c2nc3ccccc3nc21	20.6 µM (active)	
N#C/C(=C\c1ccc(N2CCOCC2)o1)c1ccccc1	14 µM (active)	
O=C(O)c1ccc(-c2ccc(/C=N/Nc3ccc([N+](=O)[O-])cc3)o2)cc1	15.8 µM (active)	
Cc1nc2c3cc(F)ccc3n(Cc3ccccc3F)c2s1	14 µM (active)	
CCc1ccc(C(=O)NC(=S)Nc2ccc(N3CCOCC3)cc2)cc1		0.165
CCN1CCc2c(sc(NC(=O)c3ccc(S(=O)(=O)N(CC)c4ccccc4)cc3)c2C(N)=O)C1	5.59 µM (active)	
O=C1N/C(=C\c2ccccc2)c2ccccc21	0.994 µM (active)	
COc1ccc2c(c1)c1nc3ccccc3nc1n2Cc1ccc(OC(C)C)c(OC)c1	23.1 µM (active)	
Oc1ccc(C2=NNC(=NCc3ccc4c(c3)OCO4)SC2)c(O)c1	7.9 µM (active)	
CCN(CC)c1nc2ccccc2nc1C(C#N)C(=O)NCCc1ccccc1 (centres undefined)	13 µM (active)	
CCN(CC)c1ccc(/C=C/c2ccccn2)cc1	16.4 µM (active)	
O=C(c1ccccc1)C1C(=O)c2ccccc2C1=O		-3.97
CCOC(=O)/C=c1/s/c(=C\c2c(OC)ccc3ccccc23)c(=O)n1CC(=O)NCC1CCCO1 (centres undefined)	11.2 µM (active)	
COc1ccc(NC(=O)/C(C#N)=C\C=C\c2ccco2)cc1	14 µM (active)	
COc1ccc(N2CC(C(=O)N/N=C/c3ccc(C)cc3)CC2=O)cc1 (centres undefined)	7.04 µM (active)	
Clc1ccccc1C1CC(c2ccccc2)=Nc2ccccc2N1 (centres undefined)		-7.91

SMILES	Potency	max response [%]
Brc1ccc2c(c1)C(c1cccnc1)=NNC(c1cccs1)=N2	8.86 µM (active)	
O=C(Cn1nc2c(cc1=O)CCCC2)NCc1ccc(Cl)cc1	13 µM (active)	
O=C(N=c1ccn(-c2nc3ccccc3nc2NS(=O)(=O)c2ccccc2)cc1)c1cccs1		0.295
Oc1ccc(-c2nc(-c3ccc(O)c(O)c3)cs2)cc1	0.994 µM (active)	
Cc1ccccc1NC(=O)c1ccc2c(c1)c(C)c(C)n2Cc1ccccc1	2.91 µM (active)	
COc1ccc2[nH]cc(/C=C/c3cc[n+](C)cc3)c2c1	9.2 µM (active)	
CCOC(=O)N1CCN(/C=C(\C#N)c2nc3ccccc3s2)CC1	23.1 µM (active)	
COc1ccc(NC(=O)C2(C)Cc3c(-c4ccc5c(c4)OCO5)ccnc3O2)cn1 (centres undefined)	7.04 µM (active)	
CCN1/C(=C/c2cccc[n+]2C)Sc2ccc(OC)cc21	20.6 µM (active)	
Cc1cc(-c2ccccc2)nc(N/N=C/c2ccccc2F)n1		-29.5
O=C(N/N=C\C=C\c1ccc([N+](=O)[O-])o1)c1cccs1	14 µM (active)	
Cc1cc(N)cc(C)c1-c1c(Br)cc(N)cc1Br	8.86 µM (active)	
Cc1ccc2nc(/C(C#N)=C\c3ccc(OC(=O)c4cccs4)cc3)[nH]c2c1	11.2 µM (active)	
O=S(=O)([N-]c1nc2ccccc2nc1-[n+]1ccc(-c2ccncc2)cc1)c1ccccc1		5.45
CCN(CC)c1ccc2cc(C(N)=O)c(=N)oc2c1		60.6
COc1ccc(CN2C(=O)C(C)Nc3ncnc(N4CCc5ccccc5C4)c32)cc1 (centres undefined)	3.53 µM (active)	
Cc1ccc2nc(/C(C#N)=C/c3ccc(-c4ccc(F)cc4F)o3)[nH]c2c1	1.64 µM (active)	
CC(C)N1CCc2c(sc(NC(=O)c3cc4cc([N+](=O)[O-])ccc4s3)c2C(N)=O)C1	23.1 µM (active)	
COc1cc(C2c3cc4c(cc3C(OC3OC5COC(c6cccs6)OC5C(O)C3O)C3COC(=O)C23)OCO4)cc(OC)c1O (centres undefined)		-84.8
Cc1ccc(S(=O)(=O)N2CCCCC2)cc1NC(=O)Cn1ncc(Cl)c(Cl)c1=O	12.5 µM (active)	
